# High-throughput results as filed in PubChem BioAssay.
# The list is not random: actives were taken first. Their share in the collection is about 21%.
# AMA1 RON2 block: inhibitors of Plasmodium falciparum AMA1-RON2 interaction; AlphaScreen AMA1-biotinylated RON2 peptide binding; Potency, µM (top dose mostly 58.2 µM), inactives show at the top dose activity change, negative = inhibition, actives largely listed as inhibitors; 360,000 tested, 0.2% active; AID 720542;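 note: potency is the fitted concentration of half-maximal effect; 0% = vehicle wells and -100% = peptide control; nearly all actives have a fitted effect of over 45% in size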
#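 AMA1 (3D7) with his tag at 25 nM final met compounds first, then biotinylated RON2 peptide at 25 nM; detection used donor plus acceptor beads, 10 µg/mL apiece, read by AlphaScreen after 30 min at room temperature.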
# Pf growth 96h: P. falciparum growth inhibition at 96 hour, primary screen for plastid delayed-death inhibitors. P. falciparum luciferase reporter growth, 96 h. Potency, µM (series often up to 28.7 µM), for inactives: at the highest dose activity change, negative = inhibition, usual class: inhibitors. 320,000 tested, 6.9% active; note: potency is the fitted concentration of half-maximal effect; % is set by controls: 0 for no effect and ±100 for the full control effect
#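 Infected RBCs, 2% Hct / 0.05% parasitemia final; luciferase-reporter P. falciparum; cpd 96 h, 37 C, 5% CO2; luciferase detection reagent; luminescence.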
# Shiga inhibitor: Shiga toxin inhibition | Vero cells, Shiga toxin protein synthesis inhibition reporter | inhibition, % at 38.7 µM | 290,000 tested, 9.2% active | AID 2315; in the data active = inhibition mostly above about 28%, no sharp cut-off; inactive = mostly below about 43%; note: 0% is about no effect
# Cycloheximide cs: counter-screen hit for Shiga toxin inhibitors, cycloheximide | max response, % | 300,000 tested, 12% active | cell reporter, cycloheximide protein synthesis inhibition counterscreen; in the data active = max response mostly above about 13%, no sharp cut-off; inactive = mostly below about 14%; note: read at 38.3 µM for the half of the compounds with a filed dose; 0% is about no effect
# HCV inhibitor: blocks hepatitis C virus; 340,000 tested, 3.4% active; Potency, µM (doses to about 41.8 µM), for inactives: at the highest dose activity change, negative = inhibition, hits mostly inhibitors; AID 651820; Huh7.5.1 HCVcc-Cre infection, luciferase reporter, 44 h; note: potency is the fitted concentration of half-maximal effect; % is set by controls: 0 for no effect and ±100 for the full control effect
#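 Infectious HCVcc-Cre (~0.5 moi) was added to cells just after compound, with cells seeded 4 h earlier at 1,000 per well. Luciferase activity after 44 h culture reported infection; substrate was incubated 15 min at room temperature before reading.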
# Pf growth 48h: inhibits P. falciparum growth in the first generation, 48 h; Potency, µM (titrated, usually from 28.7 µM), without a hit: at the top dose activity change, negative = inhibition, actives largely listed as inhibitors; 310,000 tested, 5.9% active; P. falciparum luciferase growth in erythrocytes, 48 h; note: potency is the fitted concentration of half-maximal effect; % is set by controls: 0 for no effect and ±100 for the full control effect
#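 Erythrocytes infected with P. falciparum carrying an integrated firefly luciferase reporter (2% hematocrit, 0.1% parasitemia final) were exposed to compounds in RPMI 1640 with 0.5% Albumax at 37 C, 5% CO2. Growth inhibition was scored as reduced luminescence.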
# Numbers without * were called inactive; i = inactive; ? = inconclusive; . = not tested or not shown; [ ] = dose if it differs, or a comment. Unless noted, calls come from the whole dose curve; as a rule, active = well fitted curve in the direction sought with a large enough effect; inconclusive = small, poorly fitted or top-dose-only effect, or another doubt; inactive = no such curve, though single readings can be large; an effect the other way counts as inactive or inconclusive.
SMILES,AMA1 RON2 block,Pf growth 96h,Shiga inhibitor,Cycloheximide cs,HCV inhibitor,Pf growth 48h
O=C(CN(c1ccc(F)cc1)S(=O)(=O)c1ccc2c(c1)OCCO2)Nc1ccccc1,-8%,?,30,20*,-18%,.
CCOc1ccccc1-c1nc(-c2ccc(NC(=O)Cc3ccc(OC)cc3)cc2)no1,-23%,?,-4,-5,?,?
Cc1ccc(-n2c(=O)[nH]c3c(C(N)=O)nc(CC(C)C)nc32)cc1,19%,1.7µM*,10,-2,?,?
O=C(NC1CCCCC1)C(c1ccccc1)N(C(=O)c1cccs1)c1ccc2c(c1)OCO2 (stereo not drawn),1%,?,-12,-3,2%,?
Fc1ccc2nc3[nH]c4ccccc4c3nc2c1,14%,-10%,62*,44*,0%,143%
CC1CCN(C(=O)c2ccc3c(c2)C(=O)c2ccccc2-3)CC1,-4%,.,.,.,.,.
CCOc1ccccc1C=NNC(=O)c1cccc2ccccc12,15%,.,.,.,?,.
COc1ccc(C(C)=O)cc1CSc1ccc(S(=O)(=O)N2CCCCC2)cn1,-5%,-12%,.,.,?,?
CNC(=S)N1CCN=C1Nc1nc(C)cc(C)n1,22%,?,23,8,-23%,17%
CC(C)(C)N1C(=O)[C@H]2[C@@H](c3ccc(Br)cc3)N3C(=O)N(c4cccc(F)c4)C(=O)[C@@]3(C)[C@H]2C1=O,-7%,0%,.,.,24%,?
COc1cccc(-c2cc(C(=O)O)no2)c1,-4%,26%,-6,-5,16%,.
c1ccc(C(c2nnnn2C2CCCCC2)N2CCc3ccccc3C2)nc1 (stereo not drawn),-18%,?,32,-2,-27%,-7%
O=C(N/N=C/c1ccccc1[N+](=O)[O-])c1cccs1,-4%,88%,88*,41*,-7%,158%
O=C(N/N=C/c1ccncc1)c1cccc(NC(=O)c2ccc(Cl)cc2)c1,-13%,?,20,11,-25%,13µM*
COc1ccc2[nH]c3c(NCCCOC(C)C)ncnc3c2c1,3%,-56%,59,44*,11µM*,-81%
CC1CCCC(C)N1C(=O)CSc1nc2c(c(=O)n(C)c(=O)n2C)n1C (stereo not drawn),-24%,15%,5,-1,7%,0%
COc1cccc(OCc2ccc(Cl)cc2)c1C#N,22%,i,81*,44*,?,20%
O=[N+]([O-])c1ccc(N/N=C/c2ccc(OCc3cccc4ccccc34)cc2)nc1,-6%,7.4µM*,33,18*,-15%,?
CC1=C(C(=O)Nc2ccccc2C(=O)NCCCOC(C)C)SCCO1,8%,4.1µM*,-11,-1,-5%,0%
COc1ccc2cc3cc(C(=O)NCCCN4CCOCC4)oc3nc2c1,0%,1.2µM*,26,17,-27%,?
CCNC(=S)NNC(=O)c1cc(-c2cccc(OC)c2)nc2ccccc12,18%,-27%,43,71*,21%,-5%
COc1ccc(-n2nc(C(=O)NCC(=O)N3CCC4(CC3)OCCO4)c3ccccc3c2=O)cc1OC,2%,4.7µM*,37,17*,2%,?
CC(C)c1ccc(N2C(=NC(=O)C3CC3)SC3CS(=O)(=O)CC32)cc1 (stereo not drawn),4%,40%,-6,-1,5%,4%
CC1(C(=O)NCCN2CCOCC2)C=CC2(CCCCC2)N1C(=O)c1ccccc1 (stereo not drawn),-6%,?,33,26*,2%[8.37 µM],9%
Cc1nc2ccccc2c2c(N)c3ccccc3n12,-8%,8.3µM*,7,11,-29%,?
SMILES,AMA1 RON2 block,Pf growth 96h,Shiga inhibitor,Cycloheximide cs,HCV inhibitor,Pf growth 48h
O=C(CN(c1ccccc1)S(=O)(=O)c1ccccc1)N/N=C/c1ccco1,6%,3.7µM*,-8,-2,-2%,7%
CCN(CC)C(=O)CSc1nc(N)c2c3c(sc2n1)CC(C)CC3 (stereo not drawn),3%,?,57*,21*,-18%,.
Cc1cc2nc(-c3cccc(Cl)c3)c(Cc3ccsc3)n2c(C)c1Br,7%,.,.,.,.,.
O=c1c2ccccc2nnn1CSc1nc2ccccc2c(=O)n1Cc1ccco1,6%,24%,-5,-2,-3%,1%
CN(CC1COc2ccccc2O1)C(=O)c1ccc(Cl)c(S(=O)(=O)N2CCCCCC2)c1 (stereo not drawn),0%,?,.,.,?,?
Cn1c(COc2ccccc2)nnc1SCc1nc2ccccc2[nH]1,42%,1.5µM*,-5,-3,6%,-14%
CCOc1ccccc1CN1CCNC(=O)C1CC(=O)NCCCn1cccn1 (stereo not drawn),28%,12µM*,-5,-1,6%,-10%
COC(=O)c1ccccc1NC(=O)c1cccc(COc2ccccc2Cl)c1,-39%,204%,89*,86*,?,.
CCN(CC)CCCN1C(=O)C(=O)/C(=C(/O)c2ccc(OC)cc2)C1c1ccco1 (stereo not drawn),7%,.,.,.,-13%,.
CCn1ccc(C(=O)Nc2ccc3c(c2)CCC3)n1,5%,3%,113*,27,-11%,217%
CCOc1cc(CN2CCCC(N3CCc4ccccc4C3)C2)ccc1O (stereo not drawn),0%,414%,11,-2,-12%,?
CCN(CC)S(=O)(=O)c1ccc2c(c1)N(CC(=O)Nc1cccnc1Cl)C(=O)CO2,-1%,14%,-11,-3,9%,-4%
O=C(O)C(CO)(c1ccccc1)c1ccccc1,24%,-2%,-5,0,16%,38%
COc1ccc(O)c(CN2CCCC(N3CCN(c4ccc(F)cc4)CC3)C2)c1 (stereo not drawn),-9%,?,8,8,-19%,4.1µM*
O=C(/C=C/c1ccco1)N1CCC(Cc2ccccc2)CC1,?,12%[5.75 µM],84*,26*,15%,?
